Screening data from PubChem.
Shown are actives, neighbours in structure and some others; about 2.8% of the full set was active somewhere.
Peg3 prom inh-1 – reduces Peg3 promoter-driven luciferase expression in HeLa; inhibition, % at 20 µM; HeLa PEG-Prom luciferase reporter, luminescence, overnight; 1.7% of 360,000 active;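 active means inhibition of at least 50% at 20 µM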
MITF TRPM1 inh – inhibitors of MITF-driven TRPM1 promoter in melanoma cells. SK-MEL-5 TRPM1 promoter luciferase, 24 h. inhibition, % at 12.5 µM. 0.83% of 330,000 active. AID 488899;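 active means mean inhibition across replicates of 60% or more, whatever share of single replicates reaches that level; inconclusive means some that reach 60%, reason not given; inactive means mean inhibition across replicates below 60%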
KKLEB tox – CF airway cell cytotoxicity counter-screen | KKLEB CF airway cells viability, ATPlite luminescence, overnight; hits give low values; cells stimulated with P. aeruginosa culture filtrate | activity change (cytotoxicity), % at 5 µM | 0.36% of 360,000 active | AID 602141;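 active means corrected activity change at or below -50% at 5 µM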
CF NFkB block – inhibitors of cystic fibrosis induced NF-kB | 0.86% of 360,000 active | KKLEB NF-kB-GFP reporter, PAF-induced, GFP fluorescence overnight | inhibition, % at 5 µM;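 active means at least 50% inhibition at 5 µM, scaled per plate between neutral and stimulator controls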;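 further: PAF is a Pseudomonas aeruginosa culture filtrate used as stimulus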
Shn3 3UTR inh – reduces Shn3 3'UTR luciferase signal in osteoblasts; Clone20 osteoblast Shn3 3'UTR firefly luciferase, 24 h; 0.52% of 360,000 active; inhibition, % at 12.5 µM;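 active means mean inhibition of at least 75% with every replicate also reaching 75%; inconclusive means mean inhibition at least 75% but some replicate below; inactive means mean inhibition below 75%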
HIF-2a inh – blocks HIF-2a reporter activity. 0.72% of 360,000 active. AID 624352. inhibition, % at 18.8 µM. 786-0 RCC cells HIF-2a reporter, luciferase luminescence, overnight;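 active means inhibition of the luminescence signal of 40% or more relative to plate controls, in a single-dose primary screen at 18.75 µM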
Peg3 prom inh-2 – confirmation of Peg3 promoter inhibitors. shares compounds with Peg3 prom inh-1. HeLa PEG-Prom luciferase reporter, luminescence, overnight. inhibition, % at 20 µM. 84% of 1,300 active. AID 602417;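 active means at 20 µM dose, 40% or more inhibition averaged across four replicates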
Hits are given with their value; i = inactive; ? = inconclusive; nt = no result shown.

SMILES	Peg3 prom inh-1	MITF TRPM1 inh	KKLEB tox	CF NFkB block	Shn3 3UTR inh	HIF-2a inh	Peg3 prom inh-2
CC(=Cc1ccccc1)C(=O)c1ccccc1	i	nt	i	i	i	i	nt
CCOc1cc(C2c3c(oc4cc(C)c(Cl)cc4c3=O)C(=O)N2Cc2ccco2)ccc1O (stereo not drawn)	67	i	i	i	i	i	i
COC(=O)C1CCN(C(=O)CN2C(=O)NC3(CCC(C)CC3)C2=O)CC1 (stereo not drawn)	i	i	i	i	i	i	nt
CC(C)N(C(=O)[C@H]1CC(CC(=O)NCc2cccc(C(F)(F)F)c2)C(=O)N2CCc3c([nH]c4ccccc34)[C@]12C)C(C)C (stereo partly drawn)	68	i	i	i	i	i	i
CC1=NN(c2cccc(C(=O)O)c2)C(=O)/C1=C\C=C/c1ccccc1	77.5	nt	i	63.5	i	58.7	52.0
C#CCNC(=O)C1=C[C@@H](c2cn(C(C)=O)c3ccccc23)C[C@@H](OCc2ccc(CO)cc2)O1	i	i	i	i	i	i	nt
Cc1cc(C)c2cc(CN(Cc3ccco3)C(=S)NCC3CCCO3)c(=O)[nH]c2c1 (stereo not drawn)	i	i	i	i	i	i	nt
COc1ccc(-c2csc(NC(=O)C3COc4ccccc4O3)n2)cc1OC (stereo not drawn)	66	nt	i	i	i	i	i
Cc1cc(=O)oc2cc(OCC(=O)c3ccc4c(c3)NC(=O)CO4)ccc12	52.9	i	i	i	i	i	i
COc1ccc(CN2CCc3c([nH]c4ccccc34)C2)c(OC)c1C	i	i	i	i	i	i	nt
S=C(NCc1ccc2[nH]c3c(c2c1)CCCC3)Nc1ccccc1	i	i	i	i	i	i	nt
C=C(C)Cn1c2ccc(NC(=O)NCCc3ccccc3)cc2c(=O)n1C	i	nt	i	i	i	i	nt
CCc1ccc(OCCNc2cc(N3CCNC(C)C3)ccc2[N+](=O)[O-])cc1 (stereo not drawn)	100	79	i	i	89	i	100
COc1cc(NC(=O)Nc2nc(C(N)CCc3ccccc3)cs2)cc(OC)c1OC (stereo not drawn)	74	nt	i	i	i	i	83
COc1ccc(CC(N)c2csc(NC(=O)Nc3cc(OC)ccc3OC)n2)cc1 (stereo not drawn)	94	nt	i	i	i	i	96
CCN1CCN(c2ncc(C(=O)Nc3cc(Cl)ccc3OC)c3ccccc23)CC1	61.0	i	i	i	i	i	56.7
Cc1cc(C)c2c(N)c3cccc(C)c3nc2n1	106.8	65.5	i	i	i	i	99.0
CN(C)c1ccc(/C=C/c2ccc3c4ccccc4ccc3[n+]2-c2ccccc2)cc1	106	104	i	i	93	96	100
Cc1nnsc1S(=O)c1ccc(Cl)cc1 (stereo not drawn)	i	i	i	i	i	i	nt
COc1ccc(C2NCCc3c2[nH]c2ccccc32)cc1COc1ccc(F)cc1 (stereo not drawn)	96.7	i	i	i	i	i	98.0
O=C(c1ccccc1)N(C(=O)c1ccccc1)c1ncnc2c1C(c1ccccc1)c1c(ccc3ccccc13)O2 (stereo not drawn)	77.9	i	i	55.8	i	i	77.1
CC(=O)n1cc([C@H]2C=C(C(=O)NCc3ccccc3)O[C@@H](OCc3ccc(CO)cc3)C2)c2ccccc21	54.5	i	i	i	i	i	47.3
COc1ccc2nc3n(c(=O)c2c1)-c1cc2ccccc2cc1C(=O)NC3Cc1ccccc1 (stereo not drawn)	i	nt	i	i	i	i	nt
COc1ccc(CC(N)c2csc(NC(=O)Nc3ccccc3C(C)(C)C)n2)cc1 (stereo not drawn)	87	nt	i	i	i	i	76
C/C(=N/NC(=O)c1cnccn1)c1ccncc1	i	i	i	i	i	i	nt
SMILES	Peg3 prom inh-1	MITF TRPM1 inh	KKLEB tox	CF NFkB block	Shn3 3UTR inh	HIF-2a inh	Peg3 prom inh-2
COc1ccc(C(=O)N2CCN(Cc3ccccc3)CC2)cc1[N+](=O)[O-]	i	i	i	i	i	i	nt
COc1ccc(C)cc1S(=O)(=O)NCCN1CCOCC1	i	i	i	i	i	i	nt
Cc1nc(-c2ccc(NC(=O)c3ccco3)cc2)cs1	82	73	-54	i	i	64	67
Cc1ccc(-c2nnc(N3CCN(c4ccccn4)CC3)c3ccccc23)cc1	76.6	i	i	i	i	i	83.8
Cc1nn(CC(=O)NCc2ccc(OC(C)C)cc2)c(=O)c2cc(-c3ccccc3)nn12	51	i	i	i	i	i	i
CCC(C)NCCOCCOc1ccc(Cl)c2ccccc12 (stereo not drawn)	102	i	i	i	i	i	98
CCCCC(=O)NC(c1ccc(Cl)cc1)c1ccc2cccnc2c1O (stereo not drawn)	61.8	nt	i	i	85.9	i	68.5
COCC1CCN(C(=O)CCc2nnc(C3(c4ccc(Cl)cc4)CCC3)o2)CC1	i	i	i	i	i	i	nt
COCCN(C(=O)COC(=O)Cc1coc2cc(C)ccc12)c1c(N)n(Cc2ccccc2)c(=O)[nH]c1=O	i	i	i	i	i	i	nt
COCCNCC(=O)Nc1nc(C)cs1	i	i	i	i	i	i	nt
Nc1nonc1-c1nc2ccccc2n1CC(=O)N/N=C/c1ccc(-c2cccc(C(=O)O)c2)o1	i	i	i	i	i	i	nt
Cc1ccc(/C=C2/Sc3ccc(C(=O)NCCN4CCOCC4)cc3NC2=O)cc1	i	i	i	i	i	i	nt
CCCCCCC=C1CCC(CN2CCCC2)C1=O (stereo not drawn)	102	nt	i	i	i	i	77
COc1cc(OC)nc(Oc2cc(/C=N/O)ccc2OC)n1	i	i	i	i	i	i	nt
C=CCN1c2ccccc2[C@]23C[C@@H](C(=O)OC)N(C(=O)OCC)C2=NC(C(=O)OC)=C(C(=O)OC)[C@H]13	i	i	i	i	i	i	nt
CCc1ccc(/C=C2\SC(=S)N(CCCC(=O)Nc3cc(C)on3)C2=O)cc1	71.6	nt	i	i	i	76.9	66.1
COc1ccc(-n2cc(CNC3CCN(C)CC3)c(-c3cccc(F)c3)n2)cc1	52	i	i	i	i	i	60
COc1ccccc1C1CC(c2cccc(NS(C)(=O)=O)c2)=NN1S(=O)(=O)c1ccccc1 (stereo not drawn)	i	i	i	i	i	i	nt
O=C(CCCOc1ccccc1)Nc1cccc(S(=O)(=O)N2CCCCCC2)c1	i	i	i	i	i	i	nt
CC(=O)Oc1ccccc1/C=C/c1ccc2ccccc2[n+]1C	i	i	i	i	i	i	nt
Cc1ccccc1NC(=O)Nc1nc(C(N)Cc2ccccc2)cs1 (stereo not drawn)	73	nt	i	i	i	i	42
